The list shows a part of the results. Results filed as inconclusive are left out. Calls of active or inactive are those of the source. The call rests on the fitted dose curve; in most records, active means well fitted curve in the direction sought with a large enough effect; inconclusive means small, poorly fitted or top-dose-only effect, or effect the other way, or another doubt; inactive means no such curve, though single readings can be large or run the other way.
Assay: Confirmation Concentration-Response Assay for Agonists of the Thyroid Stimulating Hormone Receptor: Activators of Intracellular cAMP Concentrations in Parental HEK 293
Conditions: parental HEK293 CNG biosensor, cAMP membrane potential fluorescence; series mostly up to 32.9 µM; activity change, negative = inhibition: at the top concentration
From the text: NIH Chemical Genomics Center [NCGC] NIH Molecular Libraries Screening Centers Network [MLSCN] MLSCN Grant: 1 X01 MH080680-01 PI Name: Dr. Marvin Gershengorn NCGC Assay Overview: This cell based assay utilized a cyclic nucleotide gated ion channel (CNG) as a biosensor for cAMP induction. HEK 293 cells stably expressing the modified CNG were purchased from BD biosciences (http://www.atto.com/products/actone/features_benefits.shtml) . Stimulation of cAMP production causes the CNG to open and subsequent membrane depolarization to occur. A fluorescent membrane potential dye (BD biosciences) was utilized to detect cAMP stimulation in cells. The cells were maintained in DMEM medium (Invitrogen) containing 10 % FBS (Hyclone), 100 units/ml Penicillin, 100 ug/ml Streptomycin (Invitrogen), and 250 ug/ml Geneticin (Invitrogen) and 1 ug/ml Puromycin (Invitrogen) at 37C in 5% CO2. This assay was used as a counterscreen to "Confirmation Concentration-Response Assay for Agonists of the Thyroid Stimulating Hormone Receptor", to control for compounds signaling through endogenous receptors and other targets of HEK 293 cells.
NCGC Assay Protocol Summary: High Throughput Screening. Freshly passaged cells were dispensed into 1536-well assay plates at 4 ul/well in DMEM containing phenol red (Invitrogen), 10% FCS (Hyclone), and 100 units/ml Penicillin, 100 ug/ml Streptomycin (Invitrogen) and incubated at 37 C with 5% CO2 for 20 to 36 hrs before the robotic screening. The screen was initiated by addition of 4 ul/well membrane potential dye containing 100 uM RO 20-1724 (Sigma Aldrich), followed by 60 min incubation at room temperature to allow for dye equilibration across the cell membrane. 23 nl/well compound or control was then added to the assay plates, which were incubated for additional 30 min before reading a Envision fluorescence plate reader (Perkin Elmer) in bottom-read mode for fluorescence intensity (emission at 590 nm). Keywords: cAMP, CNG Ion Channel, quantitative high throughput screening, qHTS, HTS, probe identification, CNG, cAMP, cyclic nucleotide gated ion channel PubChem
For `CCOC(=O)c1cnc(-n2nc(C)cc2C)nc1-n1nc(C)cc1C`, the “activity change, negative = inhibition” value was -6.3% (inactive).
For `Cc1ccc(Nc2nc(CSc3nnnn3-c3ccccc3)cc(=O)[nH]2)cc1`, the “activity change, negative = inhibition” value was -123% [at 25.6 µM] (inactive).
With `CCOC(=O)CSc1nnc(NC(=O)c2cccc(S(=O)(=O)N3CCCCC3)c2)s1` the “activity change, negative = inhibition” value was -6.14% [at 25.6 µM] (inactive).
For `C=CCn1c(COc2ccccc2F)nnc1SCC(=O)N1CC(=O)Nc2ccccc21`, the “activity change, negative = inhibition” value was -6.56% [at 25.6 µM] (inactive).
For `O=C(COC(=O)C12CC3CC(CC(C3)C1)C2)NCc1ccco1`, the “activity change, negative = inhibition” value was -5.29% (inactive).
For `O=C(CN1C(=O)NC2(CCCCC2)C1=O)NCCC1=CCCCC1`, the “activity change, negative = inhibition” value was -9.98% (inactive).
